Consider 40 compounds from PubChem BioAssay (NCI).

SMILES strings stand for the structures. “And” between values parts separate entries of the source, which are not always exact repeats. Equal values may be shown once. The panel holds about 83,000 compounds, 20% with a hit somewhere; the sample as a whole holds those more often.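 Compound tested at a single concentration for 48 hours in 96-well plates; a percent growth value below 10 was scored as active.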 The source made the active and inactive calls.

The assay concerns COLO 205 colon. The assay can be described thus: NCI-60 one-dose screen, 48 h (100 = growth as untreated, 0 = no growth, -100 = all killed). Conditions: 10 µM unless noted. The protocol:
Cells are grown in 96 well plates and exposed to the test compound for 48 hours. Compounds are tested at a single concentration, which is 10^-5 M for most compounds. The reported endpoint is percent growth (GI% or GIPRCNT), where numbers from 0 - 100% represent growth inhibition, and numbers from -100% - 0 represent cell death. For example, a value of 40 represents 60% growth inhibition. A value of 0 means no net growth occurred over the course of the experiment. A value of -40 indicates 40% of cells at the beginning of the experiment died by the end of the experiment. A value of -100 means all cells are dead at the end of the experiment.
NCI-60 Human Tumor Cell Lines Screen was performed using the standard one-dose NCI protocol, which is described in more detail at https://dtp.cancer.gov/discovery_development/nci-60/default.htm.
Compounds with GIPRCNT values below 10 were considered active. Activity score was based on GIPRCNT using the following formula: […]
Score is 0 for GIPRCNT values of 100 or above, 50 for GIPRCNT values of 0, and 100 for GIPRCNT values of -100.
With `COc1ccc(C(=O)C(O)c2ccc(OC)cc2)cc1` (stereo not given), the growth is 110% (inactive) and 108% (inactive). `NC(=O)Cc1nc(O)cc(=O)[nH]1`: the growth was 108% (inactive). Then `C#CCOC(=O)C(N)CS` (stereo not given), with 106% (inactive). Then `CC(=O)Nc1ccc2oc(=O)ccc2c1`, with 107% (inactive); and `CNc1ccc(O)cc1`, with 132% (inactive) and 117% (inactive); and `Nc1c(S(=O)(=O)O)cc(Br)c2c1C(=O)c1ccccc1C2=O`, with 97.5% (inactive) and 106% (inactive). `COc1ccc(-n2[nH]c3c(cnc4ccccc43)c2=O)cc1`: the growth was 137% (inactive) and 119% (inactive). As for `CCOC(=O)CN1CCC(C(=O)OCC)CC1`, the growth is 112% (inactive). In the case of `COC(=O)c1cc(C(=O)OC)cc([N+](=O)[O-])c1`, the growth was 101% (inactive). As for `OC(CC(c1ccccc1)c1cccc2ccccc12)(c1ccccc1)c1ccccc1` (stereo not given), the growth was 90.3% (inactive) and 92.4% (inactive).

Regarding `Nc1[nH][nH]c(=O)c1N=Nc1ccccc1`, the growth was 107% (inactive) and 112% (inactive). Under `Cc1c(Cl)cc(Cl)c(N)c1Cl` stands 108% (inactive); under `CC(O)CCNC(c1ccccc1)C(O)c1ccccc1` (stereo not given), 117% (inactive). Then `CCN(CC)Cc1cc2[nH]c3c4ccc(Cl)cc4ncc3c2cc1OC`, with -16.9% (active) and 1.13% (active); and `CC1CC(O)CC(C)(C)C1.CC1CC(O)CC(C)(C)C1.CC1CC(O)CC(C)(C)C1.CC1CC(O)CC(C)(C)C1.[Ti]` (stereo not given), with 108% (inactive). In the case of `Nc1nc(N)c2cc(S(=O)(=O)c3ccccc3)ccc2n1`, the growth was 53.7% (inactive) and 58.3% (inactive).

For the compound `Oc1ccc(O)c(-c2ccccc2)c1`, the growth is 85.9% (inactive).

For `O=C1c2ccccc2C(c2ccccc2)C1c1ccccc1` (stereo not given), the growth was 101% (inactive). Then `CC(C)(C(=O)c1cccnc1)c1cccnc1`, with 113% (inactive) and 117% (inactive). Under `Cc1cc(=NO)cc(C)n1O` stands 113% (inactive); under `CCOC(=O)c1ccncc1`, 103% (inactive); under `CCCCC/C(C)=N\NC(N)=S`, 92.8% (inactive).

`CSc1nc(N)c(N)c(N)n1`: the growth was 117% (inactive). As to `O=C(O)Cc1cc(=O)[nH]n(-c2ccccc2)c1=O`, the growth is 110% (inactive).

With `COC1C(OC(N)=O)C(O)C(Oc2ccc3c(O)c(NC(=O)c4ccc(O)c(CC=C(C)C)c4)c(=O)oc3c2C)OC1(C)C` (stereo not given), the growth was 108% (inactive) and 104% (inactive).

Consider `CC(NC(=O)CCl)c1ccccc1` (stereo not given), for which the growth is 104% (inactive). Under `O=C(O)C(Cc1ccc(OS(=O)(=O)Cc2ccccc2)cc1)NS(=O)(=O)Cc1ccccc1` (stereo not given) stands 114% (inactive); under `O=[N+]([O-])c1ccc(NC2CCCCC2)nc1`, 108% (inactive) and 102% (inactive).

`CC(=O)/C(N=Nc1ccc(S(=O)(=O)c2ccc(N=N/C(C(C)=O)=C(/C)O)cc2)cc1)=C(\C)O`: the growth is 113% (inactive). Under `O=[N+]([O-])c1ccc(N2CCN=N2)cc1` stands 92.7% (inactive); under `O=C1c2cccnc2-c2ncccc21`, 123% [100 µM] (inactive); under `COCCCNC1=C(C#N)C(=O)NC(c2cccs2)S1` (stereo not given), 110% (inactive).

As for `O=c1[nH]c(=O)c2[nH]c(=O)[nH]c2[nH]1`, the growth is 105% (inactive). Under `O=C(N=C1C(=O)C2(CCCCC2)C2(N=C(c3ccccc3)OC2=O)C12CCCCC2)c1ccccc1` (stereo not given) stands 94% (inactive); under `O=C1C2=C(Nc3cc(Cl)ccc3N2)OC1c1c[nH]c2ccc(COc3ccccc3)cc12` (stereo not given), 111% (inactive). Take `COC(=O)C(Cc1cn(C(C)=O)c2ccccc12)P(=O)(OC)OC` (stereo not given): the growth is 105% (inactive). For `COC(=O)c1ccccc1Cl`, the growth was 102% (inactive). Consider `O=C1c2ccccc2CN1c1ccccc1`, for which the growth was 105% (inactive). Then `Cc1nc2c(=O)[nH]c(=S)[nH]c2[nH]c1=O`, with 108% (inactive) and 115% (inactive); and `CCCCCc1cc[n+](CC(=O)c2ccccc2)cc1`, with 87.3% (inactive) and 101% (inactive).
